Screening results as filed in PubChem.
Rows were chosen to be rich in hits. Some 28% of all compounds tested hit in one or more screens of this group.
CYP2C9 act: human CYP2C9 activators, primary screen, biochemical, luminescence; recombinant CYP2C9, luciferin-H conversion; hits give high values; factor 1 = untreated enzyme, 0 = blocked; Cytochrome P450 2C9 (Homo sapiens), P11712; AID 1024, 2008; hit rate 1.4% among 96,000; activation factor at 5 µM;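 active = activation factor of 2 or more for CYP2C9 at a 5 µM dose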;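 also: 0 = sulfaphenazole-blocked wells and 1 = vehicle-only wells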
CYP2C19 act: human CYP2C19 activators, primary screen, biochemical, luminescence. Cytochrome P450 2C19 (Homo sapiens), P33261. recombinant CYP2C19, luciferin-H EGE luminescence; hits give high values; 0 = fully inhibited enzyme, 1 = untreated enzyme. activation factor at 5 µM. 96,000 tested, under 10 active. AID 1025, 2008;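 active = activation factor of at least 2 at 5 µM in the primary screen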;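 also: 0 = wells with 2.5 mM tranylcypromine and 1 = vehicle-only wells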
CYP2C9 inh: blockers of cytochrome P450 2C9 activity – biochemical, luminescence, ADME assay, primary screen | inhibition, % at 5 µM | hit rate 20% among 96,000 | CYP2C9 Supersomes, luciferin-H conversion | P11712 | AID 777, 2007;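 active = blocking of liver enzyme CYP2C9 beyond about 50% at 5 µM, limit read from the data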
CD11b adhes enh: enhancers of CD11b/CD18 adhesion to fibrinogen, primary screen, K562 cells, luminescence. Integrin beta-2 (Homo sapiens) + Integrin alpha-M (Homo sapiens), P05107+P11215. ATPlite luminescence. activation, % at 10 µM. hit rate 0.07% among 93,000;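 active = 10 µM primary screen giving 50% or more activity, confirmed by 40% or more on retest at that dose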
Target sequence (P05107 whole entry, looked up, other chains not shown): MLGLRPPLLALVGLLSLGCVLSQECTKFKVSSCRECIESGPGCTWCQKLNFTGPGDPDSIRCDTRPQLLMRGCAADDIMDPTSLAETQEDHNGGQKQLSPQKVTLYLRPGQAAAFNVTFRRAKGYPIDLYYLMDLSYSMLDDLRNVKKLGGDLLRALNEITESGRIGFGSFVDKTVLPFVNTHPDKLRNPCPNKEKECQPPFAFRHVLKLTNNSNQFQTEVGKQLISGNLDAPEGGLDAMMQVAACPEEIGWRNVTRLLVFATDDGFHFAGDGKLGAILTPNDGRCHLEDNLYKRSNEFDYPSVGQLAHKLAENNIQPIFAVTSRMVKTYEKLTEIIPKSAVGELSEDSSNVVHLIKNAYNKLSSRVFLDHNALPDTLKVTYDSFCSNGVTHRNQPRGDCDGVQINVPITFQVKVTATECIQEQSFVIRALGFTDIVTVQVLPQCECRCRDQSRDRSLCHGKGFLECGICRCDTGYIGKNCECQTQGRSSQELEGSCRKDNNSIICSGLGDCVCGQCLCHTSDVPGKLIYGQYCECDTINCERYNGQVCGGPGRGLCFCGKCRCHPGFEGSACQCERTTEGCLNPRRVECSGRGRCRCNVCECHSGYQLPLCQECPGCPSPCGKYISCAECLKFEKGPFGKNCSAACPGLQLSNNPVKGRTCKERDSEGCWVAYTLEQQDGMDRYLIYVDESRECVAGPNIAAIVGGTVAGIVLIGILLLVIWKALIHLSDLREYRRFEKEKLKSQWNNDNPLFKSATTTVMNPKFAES
CYP2C19 inhib: blockers of cytochrome P450 2C19 activity – biochemical, luminescence, ADME assay, primary screen; inhibition, % at 5 µM; P33261; hit rate 21% among 96,000; CYP2C19 Supersomes, luciferin-H EGE luminescence, 30 min; AID 778, 2007;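 active = CYP2C19 inhibition above a set limit at 5 µM in the primary screen, cut at about 50% in these data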;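 also: plate controls were negative control wells for no effect and 2.5 mM tranylcypromine positive control for full effect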
CD11b adhes inh: inhibitors of CD11b/CD18 adhesion to fibrinogen, primary screen, K562 cells, luminescence; ATPlite luminescence; Mn2+ added to activate the integrin; Integrin beta-2 (Homo sapiens) + Integrin alpha-M (Homo sapiens), P05107+P11215; inhibition, % at 10 µM; AID 1497, 2009; hit rate 0.54% among 93,000;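 active = primary inhibition of 50% or more at 10 µM, then 40% or more on retest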
Active calls of the source: *.

`Cc1cc(C(F)(F)F)nc(SCC(=O)Nc2cc(C)on2)n1` gave CYP2C9 act 1, CYP2C19 act 0.5, CYP2C9 inh 0, CD11b adhes enh -7, CYP2C19 inhib 52* and CD11b adhes inh -13.
Screening CCOC(=O)CN(C(=O)CSc1nnc2c(n1)[nH]c1ccccc12)c1ccccc1 returned CYP2C9 act 0.6, CYP2C19 act 0.2, CYP2C9 inh 45, CD11b adhes enh 0, CYP2C19 inhib 81* and CD11b adhes inh 0.
O=C(CCc1ccccc1)NNC(=O)C12CC3CC(CC(C3)C1)C2 was read as CYP2C9 act 1, CYP2C19 act 1.1, CYP2C9 inh 4, CD11b adhes enh 0, CYP2C19 inhib -9 and CD11b adhes inh -2.
CCNC(=O)N1C(=O)C2(OCCO2)c2ccccc21 was read as CYP2C9 act 1, CYP2C19 act 1, CYP2C9 inh 2, CD11b adhes enh -6, CYP2C19 inhib 3 and CD11b adhes inh -2.
For Cc1cccc(NC(=S)N2CCN(Cc3ccc4c(c3)OCO4)CC2)c1C the results were CYP2C9 act 1, CYP2C19 act 0.9, CYP2C9 inh 0, CD11b adhes enh -2, CYP2C19 inhib 14 and CD11b adhes inh -14.
COc1ccc(-n2nnc3c(=O)n(Cc4cccc(C)c4)cnc32)cc1 was read as CYP2C9 act 0.4, CYP2C19 act 0.8, CYP2C9 inh 56*, CD11b adhes enh 4, CYP2C19 inhib 24 and CD11b adhes inh -11.
For COc1cccc(CNC(=O)c2ccc(S(=O)(=O)N3CCCC3)cc2)c1 the results were CYP2C9 act 0.1, CYP2C19 act 0.8, CYP2C9 inh 86*, CD11b adhes enh -4, CYP2C19 inhib 23 and CD11b adhes inh -5.
For COC(=O)C1=C(C)N(C)C(=O)NC1c1ccccc1 (centres undefined) the results were CYP2C9 act 0.9, CYP2C19 act 0.9, CYP2C9 inh 13, CD11b adhes enh -3, CYP2C19 inhib 6 and CD11b adhes inh 6.
Screening COc1ccccc1-c1nc(C#N)c(N2CCc3ccccc3C2)o1 returned CYP2C9 act 0.3, CYP2C19 act 0.2, CYP2C9 inh 75*, CD11b adhes enh -4, CYP2C19 inhib 84* and CD11b adhes inh 77.
O=C(OCC(=O)N1c2ccccc2Sc2ccccc21)C1CC(=O)N(Cc2ccco2)C1 (centres undefined) was read as CYP2C9 act 0.1, CYP2C19 act 0.3, CYP2C9 inh 89*, CD11b adhes enh 2, CYP2C19 inhib 70* and CD11b adhes inh 3.
CN(CC(=O)N1CCCCCC1)S(=O)(=O)c1cccc2cccnc12 was read as CYP2C9 act 3.3*, CYP2C19 act 0.8, CYP2C9 inh -226, CD11b adhes enh 4, CYP2C19 inhib 16 and CD11b adhes inh -4.
CCOC(=O)C1CCN(C(c2cccnc2)c2c(NC(=O)c3ccco3)sc(C)c2C)CC1 (centres undefined) was read as CYP2C9 act 0.2, CYP2C19 act 0.4, CYP2C9 inh 82*, CD11b adhes enh 2, CYP2C19 inhib 60* and CD11b adhes inh 22.
`CCSc1nnc(NC(=O)CSc2nccn2-c2cccc(C)c2)s1` gave CYP2C9 act 0.4, CYP2C19 act 0.7, CYP2C9 inh 63* and CYP2C19 inhib 33.
For CC(C(=O)NCc1ccc2c(c1)OCO2)N1c2cccc3cccc(c23)S1(=O)=O (centres undefined) the results were CYP2C9 act 2.7*, CYP2C19 act 0.2, CYP2C9 inh -166 and CYP2C19 inhib 82*.
Screening c1ccc(-n2c(-c3cccs3)nc3nc4ccccc4nc32)cc1 returned CD11b adhes enh 31 and CD11b adhes inh -10.
Screening Cc1nc2cc(-c3ccccc3)nn2c(C)c1CCC(=O)NCc1ccco1 returned CYP2C9 act 0.5, CYP2C19 act 0.4, CYP2C9 inh 52*, CD11b adhes enh 0, CYP2C19 inhib 56* and CD11b adhes inh -3.
`CCCCOC(=O)Nc1cccc(C(C)=O)c1` gave CYP2C9 act 0.7, CYP2C19 act 0.7, CYP2C9 inh 25, CD11b adhes enh 0, CYP2C19 inhib 34 and CD11b adhes inh -24.
Screening O=C(c1ccco1)N1CCN(c2ncnc3c2oc2ccccc23)CC1 returned CYP2C9 act 0.7, CYP2C19 act 0.4, CYP2C9 inh 30, CD11b adhes enh -1, CYP2C19 inhib 62* and CD11b adhes inh -38.
COc1ccccc1N/C(=N/c1nc(C)cc(C)n1)NC(C)=O was read as CYP2C9 act 1.1, CYP2C19 act 1.1, CYP2C9 inh -5, CD11b adhes enh -2, CYP2C19 inhib -10 and CD11b adhes inh 1.
For Cc1ccc(-c2nc(Nc3ccccc3)n[nH]2)cc1 the results were CYP2C9 act 0.7, CYP2C19 act 0.3, CYP2C9 inh 27, CD11b adhes enh -1, CYP2C19 inhib 69* and CD11b adhes inh -11.
`Cc1cc(C(F)F)n2nc(C(=O)Nc3cccnc3Cl)nc2n1` gave CYP2C9 act 1, CYP2C19 act 1.1, CYP2C9 inh 1 and CYP2C19 inhib -7.
For CCOC(=O)C1=C(C)NC(=O)NC1c1ccc2c(c1)OCO2 (centres undefined) the results were CYP2C9 act 0.7, CYP2C19 act 0.6, CYP2C9 inh 32, CD11b adhes enh -3, CYP2C19 inhib 43 and CD11b adhes inh -1.
For Cc1noc(C)c1S(=O)(=O)N1CCCC(C(=O)N2CCc3ccccc3C2)C1 (centres undefined) the results were CYP2C9 act 0.5, CYP2C19 act 0.3, CYP2C9 inh 47, CD11b adhes enh -4, CYP2C19 inhib 74* and CD11b adhes inh 34.
Screening Fc1ccc(N2CCN(c3nc(-c4ccco4)cc(C(F)(F)F)n3)CC2)cc1 returned CYP2C9 act 0.5, CYP2C19 act 0.5, CYP2C9 inh 49, CD11b adhes enh 3, CYP2C19 inhib 54* and CD11b adhes inh -7.
For Cc1nnc(SCC(=O)Nc2ccc(N3CCOCC3)cc2)o1 the results were CYP2C9 act 1.1, CYP2C19 act 1.1, CYP2C9 inh -6, CD11b adhes enh 0, CYP2C19 inhib -9 and CD11b adhes inh -28.
CC(C)NC(=O)c1cc(-c2ccco2)nn1-c1ccc(Cl)cc1 was read as CYP2C9 act 0.7, CYP2C19 act 0.9, CYP2C9 inh 34 and CYP2C19 inhib 8.
For O=c1c2ccccc2cnn1-c1ccc(Cl)cc1 the results were CYP2C9 act 0.9, CYP2C19 act 0.9, CYP2C9 inh 10, CD11b adhes enh -5, CYP2C19 inhib 14 and CD11b adhes inh 9.
